{"source": "PubChem BioAssay (EPA / NIEHS)", "note": "Several values for one entry are separate records, joined by “and”; a condition that tells them apart may be missing. Equal values may be shown once. Where a structure was tested more than once in an assay, its records may differ in their call. Activity calls are given as the source filed them. Rule for the calls: active = hit-call score of the fitted dose curve at least 0.9, where 1 is the maximum; inactive = score below 0.9.", "data": [{"read-out": "Cytochrome P450 3A7 (Homo sapiens) (UniProt P24462)", "test": "LTEA_HepaRG_CYP3A7: Life Technologies and Expression Analysis (LTEA) Assay for CYP3A7 using HepaRG (AID 2283492)", "settings": "mRNA level, 48 h; actives raise or lower the signal", "in_short": "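CYP3A7 transcript levels were read by TaqMan qRT-PCR on Fluidigm arrays after 48 h chemical exposure of human HepaRG cells, with housekeeping-gene normalisation. Eight half-log concentrations up to 100 uM in 0.5% DMSO were tested in duplicate.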", "values": [{"smiles": "O=C(Nc1ccccc1)Nc1ccnc(Cl)c1", "outcome": "inactive"}, {"smiles": "O=C(O)c1nc(Cl)ccc1Cl", "outcome": "inactive"}, {"smiles": "CC(Oc1ccc(Cl)cc1Cl)C(=O)O", "note": "(stereo not drawn)", "outcome": "inactive"}, {"smiles": "CCCCNC(=O)OCC#CI", "AC50": "50 µM (active)"}, {"smiles": "COc1ccc(C(c2ccc(OC)cc2)C(Cl)(Cl)Cl)cc1", "outcome": "inactive"}, {"smiles": "CCNc1nc(Cl)nc(NCC)n1", "outcome": "inactive"}, {"smiles": "C=CC1(C)OC(=O)N(c2cc(Cl)cc(Cl)c2)C1=O", "note": "(stereo not drawn)", "AC50": "20.8 µM (active)"}, {"smiles": "CCOC(=O)CC(SP(=S)(OC)OC)C(=O)OCC", "note": "(stereo not drawn)", "outcome": "inactive"}, {"smiles": "Fc1ccc(Oc2ccnc3cc(Cl)cc(Cl)c23)cc1", "AC50": "79.4 µM (active)"}, {"smiles": "OC(c1ccc(Cl)cc1)(c1cncnc1)c1ccccc1Cl", "note": "(stereo not drawn)", "AC50": "11.9 µM (active)"}, {"smiles": "N#CC(CCc1ccc(Cl)cc1)(Cn1cncn1)c1ccccc1", "note": "(stereo not drawn)", "AC50": "11.7 µM (active)"}, {"smiles": "CC1COC(Cn2cncn2)(c2ccc(Oc3ccc(Cl)cc3)cc2Cl)O1", "note": "(stereo not drawn)", "outcome": "inactive"}, {"smiles": "COP(=S)(OC)Oc1nc(Cl)c(Cl)cc1Cl", "outcome": "inactive"}, {"smiles": "CCCN(CCC)c1c([N+](=O)[O-])cc(S(N)(=O)=O)cc1[N+](=O)[O-]", "AC50": "6.08 µM (active)", "outcome": "inactive"}, {"smiles": "COC(=O)C=C(C)OP(=O)(OC)OC", "outcome": "inactive"}, {"smiles": "CS/C(C)=N/OC(=O)N(C)SN(C)C(=O)O/N=C(\\C)SC", "outcome": "inactive"}, {"smiles": "CCOP(=S)(OCC)SCn1c(=O)oc2cc(Cl)ccc21", "outcome": "inactive"}, {"smiles": "COC(=O)C(C)Oc1ccc(Oc2ccc(Cl)cc2Cl)cc1", "note": "(stereo not drawn)", "AC50": "27.3 µM (active)"}, {"smiles": "CNC(=S)S", "outcome": "inactive"}, {"smiles": "C=CCC1=C(C)C(OC(=O)C2C(C=C(C)C)C2(C)C)CC1=O", "note": "(stereo not drawn)", "outcome": "inactive"}, {"smiles": "CCc1nn(C)c(C(=O)NCc2ccc(C(C)(C)C)cc2)c1Cl", "AC50": "0.35 µM (active)"}, {"smiles": "C=CCC1=C(C)[C@@H](OC(=O)[C@@H]2[C@@H](C=C(C)C)C2(C)C)CC1=O", "outcome": "inactive"}, {"smiles": "COc1nc(NC(C)C)nc(NC(C)C)n1", "outcome": "inactive"}]}, {"read-out": "CYP3A5 (gene 1577)", "test": "LTEA_HepaRG_CYP3A5: Life Technologies and Expression Analysis (LTEA) Assay for CYP3A5 using HepaRG (AID 2283493)", "settings": "mRNA level, 48 h; actives raise or lower the signal", "in_short": "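mRNA levels were quantified by qRT-PCR on Fluidigm arrays and normalized to three housekeeping genes. Differentiated HepaRG cells received 48 h exposure (top 100 uM, half-log steps, 0.5% DMSO vehicle, duplicate); bidirectional fitting versus DMSO.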", "values": [{"smiles": "OC(c1ccc(Cl)cc1)(c1cncnc1)c1ccccc1Cl", "note": "(stereo not drawn)", "outcome": "inactive"}, {"smiles": "N#CC(CCc1ccc(Cl)cc1)(Cn1cncn1)c1ccccc1", "note": "(stereo not drawn)", "outcome": "inactive"}, {"smiles": "N#Cc1nn(-c2c(Cl)cc(C(F)(F)F)cc2Cl)c(N)c1S(=O)C(F)(F)F", "note": "(stereo not drawn)", "outcome": "inactive"}, {"smiles": "CCc1nn(C)c(C(=O)NCc2ccc(C(C)(C)C)cc2)c1Cl", "AC50": "88.9 µM (active)"}]}, {"read-out": "Fatty Acid-Binding Protein 1 (FABP1), FABP1 (gene 2168)", "test": "LTEA_HepaRG_FABP1: Life Technologies and Expression Analysis (LTEA) Assay for Fatty Acid-Binding Protein 1 (FABP1) using HepaRG (AID 2283494)", "settings": "mRNA level, 48 h; actives raise or lower the signal", "in_short": "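Values reflect bidirectional concentration-response fitting of FABP1 mRNA change against 0.5% DMSO controls. Human HepaRG cultures received eight half-log doses (top 100 uM) for 48 h; expression quantified by TaqMan qRT-PCR with housekeeping-gene normalization.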", "values": [{"smiles": "O=C(Nc1ccccc1)Nc1ccnc(Cl)c1", "AC50": "71.3 µM (active)"}, {"smiles": "O=C(O)c1nc(Cl)ccc1Cl", "AC50": "33.4 µM (active)", "outcome": "inactive"}, {"smiles": "O=C(O)COc1nc(Cl)c(Cl)cc1Cl", "outcome": "inactive"}, {"smiles": "CC(Oc1ccc(Cl)cc1Cl)C(=O)O", "note": "(stereo not drawn)", "AC50": "50 µM (active)"}, {"smiles": "CCCCNC(=O)OCC#CI", "AC50": "50 µM (active)"}, {"smiles": "COc1ccc(C(c2ccc(OC)cc2)C(Cl)(Cl)Cl)cc1", "AC50": "65.4 µM (active)"}, {"smiles": "CCNc1nc(Cl)nc(NCC)n1", "outcome": "inactive"}, {"smiles": "C=CC1(C)OC(=O)N(c2cc(Cl)cc(Cl)c2)C1=O", "note": "(stereo not drawn)", "outcome": "inactive"}, {"smiles": "CCOC(=O)CC(SP(=S)(OC)OC)C(=O)OCC", "note": "(stereo not drawn)", "outcome": "inactive"}, {"smiles": "Fc1ccc(Oc2ccnc3cc(Cl)cc(Cl)c23)cc1", "AC50": "87 µM (active)"}, {"smiles": "OC(c1ccc(Cl)cc1)(c1cncnc1)c1ccccc1Cl", "note": "(stereo not drawn)", "AC50": "80.4 µM (active)"}, {"smiles": "N#CC(CCc1ccc(Cl)cc1)(Cn1cncn1)c1ccccc1", "note": "(stereo not drawn)", "AC50": "79.4 µM (active)"}, {"smiles": "N#Cc1nn(-c2c(Cl)cc(C(F)(F)F)cc2Cl)c(N)c1S(=O)C(F)(F)F", "note": "(stereo not drawn)", "AC50": "24.1 µM (active)"}, {"smiles": "CC1COC(Cn2cncn2)(c2ccc(Oc3ccc(Cl)cc3)cc2Cl)O1", "note": "(stereo not drawn)", "AC50": "23.3 µM (active)"}, {"smiles": "COP(=S)(OC)Oc1nc(Cl)c(Cl)cc1Cl", "outcome": "inactive"}, {"smiles": "CCCN(CCC)c1c([N+](=O)[O-])cc(S(N)(=O)=O)cc1[N+](=O)[O-]", "AC50": "93.5 µM (active) and 35.6 µM (active) and 34.9 µM (active)"}, {"smiles": "COC(=O)C=C(C)OP(=O)(OC)OC", "outcome": "inactive"}, {"smiles": "CS/C(C)=N/OC(=O)N(C)SN(C)C(=O)O/N=C(\\C)SC", "outcome": "inactive"}, {"smiles": "CCOP(=S)(OCC)SCn1c(=O)oc2cc(Cl)ccc21", "outcome": "inactive"}, {"smiles": "COC(=O)C(C)Oc1ccc(Oc2ccc(Cl)cc2Cl)cc1", "note": "(stereo not drawn)", "outcome": "inactive"}, {"smiles": "CNC(=S)S", "outcome": "inactive"}, {"smiles": "C=CCC1=C(C)C(OC(=O)C2C(C=C(C)C)C2(C)C)CC1=O", "note": "(stereo not drawn)", "AC50": "50 µM (active) and 44.6 µM (active)"}, {"smiles": "CCc1nn(C)c(C(=O)NCc2ccc(C(C)(C)C)cc2)c1Cl", "AC50": "5 µM (active)"}, {"smiles": "C=CCC1=C(C)[C@@H](OC(=O)[C@@H]2[C@@H](C=C(C)C)C2(C)C)CC1=O", "AC50": "50 µM (active)"}, {"smiles": "COc1nc(NC(C)C)nc(NC(C)C)n1", "AC50": "23.1 µM (active)"}]}, {"read-out": "Cytochrome P450 4A22 (Homo sapiens) (UniProt Q5TCH4)", "test": "LTEA_HepaRG_CYP4A22: Life Technologies and Expression Analysis (LTEA) Assay for Cytochrome P450 4A22 (CYP4A22) using HepaRG (AID 2283495)", "settings": "mRNA level, 48 h; actives raise or lower the signal", "in_short": "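HepaRG, 48 h post-plating -> serum-free induction medium; dosed 48 h, duplicate, 8 conc. (100 uM top, half-log), 0.5% DMSO. Readout: CYP4A22 mRNA by qRT-PCR, ACTB/GAPDH/POLR2A normalization; gain/loss fit relative to DMSO.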", "values": [{"smiles": "O=C(Nc1ccccc1)Nc1ccnc(Cl)c1", "AC50": "28.4 µM (active)"}, {"smiles": "O=C(O)c1nc(Cl)ccc1Cl", "outcome": "inactive"}, {"smiles": "O=C(O)COc1nc(Cl)c(Cl)cc1Cl", "outcome": "inactive"}, {"smiles": "CC(Oc1ccc(Cl)cc1Cl)C(=O)O", "note": "(stereo not drawn)", "outcome": "inactive"}, {"smiles": "CCCCNC(=O)OCC#CI", "outcome": "inactive"}, {"smiles": "COc1ccc(C(c2ccc(OC)cc2)C(Cl)(Cl)Cl)cc1", "AC50": "71.9 µM (active)"}, {"smiles": "CCNc1nc(Cl)nc(NCC)n1", "outcome": "inactive"}, {"smiles": "C=CC1(C)OC(=O)N(c2cc(Cl)cc(Cl)c2)C1=O", "note": "(stereo not drawn)", "outcome": "inactive"}, {"smiles": "CCOC(=O)CC(SP(=S)(OC)OC)C(=O)OCC", "note": "(stereo not drawn)", "outcome": "inactive"}, {"smiles": "Fc1ccc(Oc2ccnc3cc(Cl)cc(Cl)c23)cc1", "AC50": "82.6 µM (active)"}, {"smiles": "OC(c1ccc(Cl)cc1)(c1cncnc1)c1ccccc1Cl", "note": "(stereo not drawn)", "AC50": "72.9 µM (active)"}, {"smiles": "N#CC(CCc1ccc(Cl)cc1)(Cn1cncn1)c1ccccc1", "note": "(stereo not drawn)", "AC50": "40.4 µM (active)"}, {"smiles": "N#Cc1nn(-c2c(Cl)cc(C(F)(F)F)cc2Cl)c(N)c1S(=O)C(F)(F)F", "note": "(stereo not drawn)", "AC50": "26.2 µM (active)"}, {"smiles": "CC1COC(Cn2cncn2)(c2ccc(Oc3ccc(Cl)cc3)cc2Cl)O1", "note": "(stereo not drawn)", "AC50": "15.5 µM (active)"}, {"smiles": "COP(=S)(OC)Oc1nc(Cl)c(Cl)cc1Cl", "outcome": "inactive"}, {"smiles": "COC(=O)C=C(C)OP(=O)(OC)OC", "outcome": "inactive"}, {"smiles": "CS/C(C)=N/OC(=O)N(C)SN(C)C(=O)O/N=C(\\C)SC", "outcome": "inactive"}, {"smiles": "CCOP(=S)(OCC)SCn1c(=O)oc2cc(Cl)ccc21", "outcome": "inactive"}, {"smiles": "COC(=O)C(C)Oc1ccc(Oc2ccc(Cl)cc2Cl)cc1", "note": "(stereo not drawn)", "AC50": "12.7 µM (active)"}, {"smiles": "CNC(=S)S", "outcome": "inactive"}, {"smiles": "C=CCC1=C(C)C(OC(=O)C2C(C=C(C)C)C2(C)C)CC1=O", "note": "(stereo not drawn)", "AC50": "84.3 µM (active) and 94.1 µM (active) and 90.4 µM (active)"}, {"smiles": "CCc1nn(C)c(C(=O)NCc2ccc(C(C)(C)C)cc2)c1Cl", "AC50": "0.677 µM (active)"}, {"smiles": "C=CCC1=C(C)[C@@H](OC(=O)[C@@H]2[C@@H](C=C(C)C)C2(C)C)CC1=O", "AC50": "83.9 µM (active)"}, {"smiles": "COc1nc(NC(C)C)nc(NC(C)C)n1", "outcome": "inactive"}]}]}
